Screens (PubChem BioAssay)
Shown are actives, neighbours in structure and some others; about 1.1% of the full set was active somewhere.
Glioma ERSR ind: qHTS for Inducers of the Endoplasmic Reticulum Stress Response (ERSR) in Human Glioma: qHTS | U87-MG GRP78 promoter luciferase reporter, 16 h | Potency, µM, without a hit: at the top dose activation, hits mostly activators | actives 0.02% (n = 420,000) | AID 602332, 2012; note: series mostly up to about 76 µM; % of control where 0% means no effect; nearly all actives have a fitted effect of over 35% in size
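ERSR induction read as luciferase luminescence (Bright-Glo, 10 min at room temperature) in stably transfected human U87-MG glioma cells exposed to compounds for 16 h, using GRP78 as sensor.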
12-LOX inh: Primary qHTS assay for inhibitors of human arachidonate 12S-lipoxygenase (ALOX12): Round 2; purified 12hLO, xylenol orange hydroperoxide absorbance; Potency, µM (highest dose often 108 µM), for the others: at the top dose activity change, negative = inhibition, most hits filed as inhibitors; actives 1.1% (n = 580,000); AID 1671190, 2021; note: % is set by controls: 0 for no effect and ±100 for the full control effect
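Purified human 12hLO (150 nM final) in 25 mM Hepes, 0.01% Triton X-100, pH 7.0 was preincubated 15 min at room temperature with compound. Then 40 uM arachidonic acid was added, 30 min. Hydroperoxide was read by Fe-XO absorbance ratio 573/405 nm.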
Anesthetic bind: qHTS Assay for Identification of Novel General Anesthetics; actives 0.074% (n = 350,000); apoferritin/1-aminoanthracene competitive binding, fluorescence; Ferritin light chain (Equus caballus), P02791; AID 485281, 2010; Potency, µM (titrated, usually from 77.5 µM), for inactives: at the top dose activity change, negative = displacement, usual class: inhibitors; note: % is set by controls: 0 for no effect and ±100 for the full control effect; nearly all actives have a fitted effect of over 20% in size
Target sequence (P02791 2-175 limits assumed): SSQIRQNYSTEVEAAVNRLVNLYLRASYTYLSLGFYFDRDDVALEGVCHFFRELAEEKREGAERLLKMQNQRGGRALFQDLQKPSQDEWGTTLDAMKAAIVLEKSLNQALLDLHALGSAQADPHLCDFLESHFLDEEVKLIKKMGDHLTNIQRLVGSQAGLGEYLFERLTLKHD
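Concentration-response curves derived by four-parameter Hill fitting of normalized fluorescence, where compounds displaced 1-AMA from 10 uM horse apoferritin following a brief 10 min room-temperature incubation; propofol titration acted as positive control.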
BCR signal inh: qHTS Assay to Find Inhibitors of Chronic Active B-Cell Receptor Signaling; ABC-DLBCL IkBa-CBG/CBR reporter, luminescence ratio, 4 h; Potency, µM (highest dose often 46.1 µM), inactives show at the top dose activity change, negative = inhibition, most hits filed as inhibitors; actives 0.05% (n = 340,000); active = well fitted inhibition curve with a large enough effect in the signal ratio, with a control signal flat, not every such curve was filed as active; inconclusive = small, poorly fitted or top-dose-only effect, or effect the other way, or a change in a side signal; the % refers to the signal ratio;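 note: plate controls were basal doxycycline-induced cells for no effect and cells given 10 µM MG132 for full effect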
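Doxycycline induced both beetle luciferases in TMD8 lymphoma cells; IKK-driven degradation limits the IkappaBalpha-fused green signal, while red luminescence normalises for cell number and nonspecific effects. Compounds tested up to 46 uM, 4 hrs.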
* = called active by the depositor; ? = inconclusive; . = no result given; ! = not confirmed by another sample; [ ] = remark or other dose. Unless noted, calls come from the whole dose curve; as a rule, active = well fitted curve in the direction sought with a large enough effect; inconclusive = small, poorly fitted or top-dose-only effect, or another doubt; inactive = no such curve, though single readings can be large; an effect the other way counts as inactive or inconclusive. Potency is the fitted concentration of half-maximal effect.

SMILES	Glioma ERSR ind	12-LOX inh	Anesthetic bind	BCR signal inh
O=C(CSc1ncc(-c2ccc(F)cc2)o1)Nc1ccc(F)c(F)c1	.	-55%	.	.
COc1ccc(CCNC(=O)Nc2ccc3c(c2)c(=O)n(C)n3Cc2ccc(Cl)cc2)cc1OC	-5%	?	.	.
COc1cc(OC)c(CN2CCC(Cc3ccccc3)CC2)cc1Br	-5%	1µM*	-4%	1%
Cc1cccc(NC(=O)CSc2ncc3c(n2)-c2ccc(Cl)cc2N(C)S3(=O)=O)c1	.	-9%	.	.
Oc1cccc(CN2CCCC23CCN(c2ccc(C(F)(F)F)cn2)CC3)c1	.	2%	.	.
CC(C)C(C#CCN1CCCCC1)(c1ccccc1)c1ccccc1	.	20µM*	.	.
CC(C)(C)c1ccc(C(=O)O)s1	.	3%	.	.
COc1nccnc1NS(=O)(=O)c1ccc(NC(=S)NC(=O)c2ccccc2)cc1	-2%	35µM*	8%	-1%
Cc1noc(C)c1-c1cc(NCCN2CCOCC2)ncn1	3%	40µM*	.	.
CNCc1cc(Cl)cc(OC)c1OCc1ccccc1	.	8%	.	.
CC1(C)CC(C)(c2ccc(O)cc2O)N(c2ccc3ccccc3c2)C(=S)N1 (configuration not stated)	0%	18µM*	-19%	?
COc1cccc(Nc2nc(-c3ccc(CNC(C)=O)s3)cs2)c1	.	16µM*	.	.
O=C(/C=C/c1cccc(O)c1)c1ccsc1	.	-27%	.	.
N#CC1=C(c2ccc(-c3ccccc3)cc2)COC1=O	0%	50µM*	?	5%
O=C1S/C(=C/c2ccc(N3CCOCC3)o2)C(=O)N1Cc1c(F)cccc1Cl	2%	28µM*	-23%	-8%
C=CCOc1ccc(C(c2c(C(=O)O)[nH]c3ccccc23)c2c(C(=O)O)[nH]c3ccccc23)cc1	-5%	28µM*	1%	4%
COC/C=C/C1=CC2=CC(=O)C(C)(OC(=O)C3CCCC3)C(=O)C2=CO1 (configuration not stated)	-1%	22µM*	-24%	9%
Cc1ccc(C)c(N2CCN(CC3CCCCC3)CC2)c1	1%	4.5µM*	2%	0%
O=C(NCc1ccncc1)c1cc(-c2ccc(F)cc2)nc2ccccc12	.	4%	.	.
Cc1ccc2ccc[n+](Cc3ccccc3)c2c1	-6%	-1%	.	-1%
CC(C)CCNC(=O)NC(=O)CCl	.	28µM*	.	.
CN(C)CCNC1CCCCC1	.	17%	.	.
COc1ccc(-c2ccc(CN3C(C)C(=O)N(Cc4cn(CCC5OCCO5)nn4)CCS3(=O)=O)cc2)cc1 (configuration not stated)	-4%	16µM*	.	.
COc1ccc(-c2cc(C(=O)NC(C)(C)C)c3ccccc3n2)cc1	.	95%	.	.
COCCSc1ccccc1C(=O)Nc1cccnc1	-4%	22µM*	-7%	-6%
SMILES	Glioma ERSR ind	12-LOX inh	Anesthetic bind	BCR signal inh
C/C(=N\O)c1ccc(OCCOc2ccc(/C(C)=N/O)cc2)cc1	.	13%	.	.
OCC1(CNCc2cccnc2)C[C@@H](O)[C@@H](O)C1 (some centres not stated)	.	20µM*	.	.
O=C1CCCCCCC1Sc1ccccc1[N+](=O)[O-] (configuration not stated)	-5%	0%	7.9µM*	?
Cc1ccc(-n2sc3ccccc3c2=O)cc1S(=O)(=O)N1CCCCC1	-7%	0.089µM*	-2%	?
Clc1ccc(CNC2CCN(Cc3ccccc3)CC2)cc1	-3%	8.9µM*	-11%	-8%
COc1cc(C2OCC3C(c4ccc(OC5OC(CO)C(O)C(O)C5O)c(OC)c4)OCC23)ccc1O (configuration not stated)	-2%	5µM*	-4%	-10%
CC(C)=CCc1c2c(c3occ(-c4ccc(O)c(O)c4)c(=O)c3c1O)C=CC(C)(C)O2	-12%	40µM*!	.	.
Cc1cc(C)cc(NC(=O)CS(=O)(=O)Cc2nc(-c3ccccc3C)oc2C)c1	.	11%	.	.
CCCCOc1ccc2cc(C(=O)N3CCC(C(N)=O)CC3)[nH]c2c1	.	12%	.	.
CN1CCc2nc(SCC(=O)Nc3ccc(Cl)cc3)c(C#N)cc2C1	5%	5.6µM*	.	.
O[C@@H]1[C@@H](Cn2cc(-c3cccnc3)nn2)C[C@@H](NCc2nccs2)[C@@H]1O	.	0%	.	.
O=C(c1cc2cc(Cl)ccc2[nH]1)N1CCN(C(=O)c2ccco2)CC1	1%	45µM*	-14%	?
O=C1CC(c2ccccc2Oc2cccc(Cl)c2)C(n2cncn2)C(=O)C1C1NCCc2ccccc21 (configuration not stated)	-4%	32µM*	-13%	?
CNc1ccc(Br)cc(C(=O)/C=C/c2cc(OC)ccc2OC)c1=O	?	?	9%	?
CC(=O)Nc1ccc(C(=O)N(CCc2ccccc2)Cc2cccs2)s1	.	-14%	.	.
CC1CCc2nc(N)c(C#N)c(-c3ccc(F)cc3)c2C1 (configuration not stated)	.	2%	.	.
COc1cccc(CNc2cnc3ccccc3c2)c1O	0%	32µM*	2%	11%
CCOc1ccccc1NC(=O)Cc1nc(-c2cccs2)oc1C	.	-6%	.	.
CC(C)Oc1nc2ccccc2nc1N1CCC(C(=O)NCc2ccccc2Cl)CC1	.	-32%	.	.
C[S+](=O)([O-])c1cccc(-c2nccc3c(=O)cc(N4CCOCC4)oc23)c1	.	56µM*	.	.
CCC(Oc1ccccc1)C(=O)Nc1ccc2oc(C)nc2c1 (configuration not stated)	.	-7%	.	.
COc1ccc2c(CN(C)c3ccccc3)cc(=O)oc2c1	-1%	?	-20%	15µM*
O=c1cc(CSc2nnnn2-c2ccccc2)[nH]n1-c1ccccc1	.	-76%	.	.
Cc1sc(NC(=O)c2ccco2)c(C(c2ccc(F)cc2)N2CCN(C)CC2)c1C (configuration not stated)	4%	.	-8%	?
CCOc1ccc(S(=O)(=O)N2CC(=O)Nc3ccccc32)cc1C#N	0%	-13%	7%	-3%
COC(=O)c1ccc(C2NC(=S)N(c3ccccc3)C(C)=C2C(=O)Nc2ccccc2OC)cc1 (configuration not stated)	-3%	?	-22%	?
Cc1ccc(S(=O)(=O)N2[C@@H](c3ccc(Cl)cc3)C(C(=O)O)=C[C@H]2CC2CCCC2)cc1	0%	?	.	-10%
Cc1occc1-c1nnc(-c2cc([N+](=O)[O-])cc([N+](=O)[O-])c2)o1	4%	-2%	22µM*	11%
CCc1cc2c(N3CCCCC3)ncnc2s1	-4%	28µM*	-17%	-1%
COc1ccc(C=O)c(OCc2cn(CC(=O)c3ccc(O)cc3)nn2)c1	-2%	1.3µM*	.	.
